Our source for the Potency values is PubChem BioAssay AID1948 (National Center for Advancing Translational Sciences (NCATS), 2009).

About 20 (0.02%) of roughly 110,000 compounds were called active. About 2% were inconclusive and are not listed. Calls come from the whole dose curve; as a rule, active = well fitted activation curve with a large enough effect; inconclusive = small, poorly fitted or top-dose-only effect; inactive = no such curve, though single readings can be large or run the other way. The list comes from a sample in which actives are over-represented; it also holds similar structures and randomly drawn compounds. Entries that show only a call come without a potency.
Potency is the fitted concentration of half-maximal effect.

The nature of the test: qHTS Assay for Compounds that Induce Erasure of Genomic Imprints. As to conditions: mouse ES Peg3-LacZ reporter, beta-gal luminescence, 40 h; series mostly up to 10.9 µM. An excerpt:
qHTS Assay for Compounds that Induce Erasure of Genomic Imprints NIH Chemical Genomics Center [NCGC] NIH Molecular Libraries Screening Centers Network [MLSCN] Assay Submitter (PI): JEFFRIES, SEAN, NCGC, University of Cambridge NCGC Peg3 Imprinting Assay Overview Genomic imprinting is the epigenetic process whereby genes are expressed in a parent of origin fashion. […] Unlike some forms of epigenetic silencing that can be overcome by overexpression of transcription factors, genomic imprinting stably represses the expression of one allele despite potentially high levels of expression from the other allele. […] During mouse embryonic day 11.5 imprints are erased in PGCs so that sex specific imprints can be reestablished during gametogenesis. Embryonic germ (EG) cells can be derived from developing PGCs at embryonic day 11.5 and these cells often lack genomic imprints. […] Embryonic stem (ES) cells are a cell type similar to EG cells in phenotype and transcriptional profile, yet ES cells maintain genomic imprints. This similarity between ES and EG cells prompted us to use ES cells to look for factors which could induce imprint erasure. To investigate the stability of genomic imprinting, ES cells were derived from mice with an insertion of a LacZ-Neomycin reporter construct in the Peg3 locus. Peg3 is an imprinted locus where gene expression is restricted to the paternal allele. […] Using LacZ expression we are able to monitor the state of the Peg3 imprint. In order to dissect the mechanisms involved in imprint erasure using a forward chemical genetics approach we developed a cell based phenotype assay using an endogenous silence imprinted locus. This assay utilizes maternally inherited Peg3LacZ-Neo ES cells by monitoring the LacZ expression from the normally silent Peg3 allele. To facilitate screening, high-density feeder-free ES cell culture has been optimized so that ES cells can be grown in 1536 for over four days without feeding or washes. The assay uses a luminescence based read out for LacZ activity and is a homogenous assay optimal for HTS.
NCGC Peg3 Imprinting Assay Protocol Summary ES cell lines were derived from blastocysts taken from Peg3LacZ-Neo x129 matings. Lines were sexed and genotyped for the Peg3LacZ-Neo allele. Female cells carrying the reporter allele were used in this study. Cells were derived on a layer of mouse embryonic fibroblasts and passaged multiple times before switching to feeder free culture. Cells were maintained feeder free on gelatin coated dishes in DMEM/F12 media supplemented with 15% FBS, 2mM L-glutamine, 100 units/ml penicillin, 100ug/ml streptomycin, 0.1mM MEM nonessential amino acids, 1mM sodium pyruvate, 0.1% sodium bicarbonate, 0.1mM 2-Mercaptoethanol, and 400 units/ml leukemia inhibitory factor (LIF) at 37C with 5% CO2. The assay was performed in 1536-well format. A single luminescence read was taken at the end of the assay and the data was normalized by plate to internal negative controls. Maximum efficacy and AC50 values were calculated from dose-response data using the standard Hill equation. 1536 well plates were filled with 0.5ul of 0.1% gelatin per well, spun down and incubated for at least 30 min at 37C. The ES cells were then trypsini Peg3 1536-well assay protocol: (1)Plate 0.5ul/well 0.1% gelatin in white tissue culture treated 1536-well plates, spin and incubate at 37C for at least 30 min. (2)Add 5ul/well (300 cells) of ES cell suspension from freshly trypsinized cells and incubate at 37C, 5% CO2 for 40 hours. (3)Add 5ul/well of freshly prepared BetaGlo solution and incubate at room temperature for 5 minutes. (4)Read luminescence on the ViewLux plate reader. Keywords Genomic Imprinting, Germ Cells, Embryonic Stem Cell, DNA Methylation, Peg3, qHTS, NIH roadmap, NCGC
On the technique in general: Quantitative high-throughput screening tests each substance at several concentrations.
Take `CCSc1ncc(Cl)c(C(=O)Nc2c(C(=O)c3ccccc3)oc3ccccc23)n1`: the Potency entry was “inactive”.
With `Cc1ccc(C)c(N2CCN(C(=O)Cn3ncc4c(=O)oc5ccc(C)cc5c43)CC2)c1`, the Potency result is “inactive”.
The result for `Cn1nnnc1SCCCNCc1cccc(OCc2ccc(Cl)cc2)c1` reads “inactive”; that for `CCOc1cc(-c2nnc(SCC(=O)NC3CCCC3)nc2-c2ccc(OC)c(OCC)c2)ccc1OC`, “inactive”.
With `CCSc1nnc2c(n1)OC(c1ccc(OCC(=O)O)cc1)Nc1ccccc1-2` (stereo not drawn) the entry was “inactive”.
The result for `Cc1ccc(NC(=O)Nc2sc3nc4n(c(=O)c3c2C)CCC(C)CC4)c(Cl)c1` (stereo not drawn) reads “inactive”; that for `COc1ccc(OC)c(NC(=O)/C=C/c2ccc(C)o2)c1`, “inactive”.
`Cc1cc(NC(=O)c2cccc(Cl)c2)ccc1-c1cc2ccccc2oc1=O`: the Potency entry is “inactive”.
Turning to `CCOc1ccccc1NC(=O)CCn1cnnn1`, the Potency entry was “inactive”.
On to `COc1cc(OC)c(NC(=O)N2CC3CCCN3c3ccccc32)cc1Cl` (stereo not drawn), for which the Potency result was “inactive”.
The result for `CCCn1c(NCc2ccccc2F)nc2ccccc21` reads “inactive”; that for `Cc1ccc(S(=O)(=O)N(CC(=O)Nc2ccc(Cl)cc2Cl)c2ccccc2C)cc1`, “inactive”.
Take `Cc1c(Cl)cccc1NC(=O)CCS(=O)(=O)c1ccc2c(c1)oc(=O)n2C`: the Potency result was “inactive”.
Regarding `CCOc1ccccc1NC(=O)CCS(=O)(=O)c1cccc2nsnc12`, the Potency entry was “inactive”.
Regarding `O=S(=O)(c1ccc2nc(N3CCN(c4cccc(Cl)c4)CC3)ccc2c1)N1CCCCC1`, the Potency entry is “inactive”.
The result for `CCCCNC(=O)CSc1nc2cc3c(cc2c(=O)n1CCCCCC(=O)NCc1ccc2c(c1)OCO2)OCO3` reads “inactive”.
The result for `COc1ccc(Cl)cc1S(=O)(=O)N1CCC(c2ccncc2)CC1` reads “inactive”.
For the compound `Cc1cccc(C(C)C)c1NC(=O)C(NS(=O)(=O)c1cccc2nsnc12)c1ccccc1` (stereo not drawn), the Potency result is “inactive”.
Turning to `CCCCN(C)c1nnc(NC(=O)Nc2ccc(Br)c(C)c2)s1`, the Potency entry was “inactive”.
With `CCCOc1ccc(NC(=O)CC2C(=O)N(c3ccccc3)C(=O)N2Cc2ccco2)cc1` (stereo not drawn), the Potency entry is “inactive”.
As to `Cc1ccc(CCNC(=O)c2nnc(Cc3cccc(F)c3)o2)cc1`, the Potency entry is “inactive”.
Take `Cc1cc2c(cc1C)C(c1cccc(OC(C)C)c1)CC(=O)N2` (stereo not drawn): the Potency entry is “inactive”.
Consider `C#CC(C)(CC)NC(=O)Cn1nnc(-c2ccc(OCc3c(F)cccc3Cl)cc2)n1` (stereo not drawn), for which the Potency entry is “inactive”.
With `O=C(NCCc1ccc(Cl)cc1)c1ccc2c(c1)N(Cc1ccc(F)cc1)C(=O)CS2` the entry was “inactive”.
For `COc1ccc(CN2C(=O)C(NC(=O)c3cccc(C)c3)(C(F)(F)F)N=C2c2ccccc2)cc1` (stereo not drawn), the Potency result was “inactive”.
Turning to `Cc1ccc(C)c(N2CCN(C(c3ccccc3)c3nnc(-c4ccccc4)o3)CC2)c1` (stereo not drawn), the Potency result was “inactive”.
The result for `CC(C)S(=O)(=O)c1oc(-c2ccc(F)cc2)nc1S(=O)(=O)c1ccc(F)cc1` reads “inactive”.
On to `COc1cccc(-c2nc(S(=O)(=O)c3ccc(C)cc3)c(NCc3ccccc3)o2)c1`, for which the Potency result was “inactive”.
With `CCC(=O)N1CCc2cc(Br)cc(S(=O)(=O)CCC(=O)NCCc3ccc(OC)c(OC)c3)c21` the entry was “inactive”; with `Cc1cccc(NC(=O)c2cc(S(=O)(=O)N3CCC4(CC3)OCCO4)ccc2F)c1`, “inactive”.
`COc1cccc(Cn2c(CNS(=O)(=O)c3ccc(Cl)s3)nc3cccnc32)c1`: the Potency result is “inactive”.
With `Cc1nc2cnc(Nc3ccccc3)nc2n(Cc2ccc(F)cc2)c1=O` the figure was 3.16 µM (active); with `CCOC(=O)C1CCCN(C(=O)c2ccc3c(c2)sc2nc(-c4ccc(CC)cc4)cn23)C1` (stereo not drawn), “inactive”; with `Cc1ccc(C(=O)COC(=O)C(Cc2c[nH]c3ccccc23)NC(=O)c2ccc(Br)cc2)cc1` (stereo not drawn), “inactive”.
As for `O=C(O)c1ccc2c(c1)N(Cc1ccc(F)cc1)C(=O)c1ccccc1S2=O` (stereo not drawn), the Potency result was “inactive”.
The result for `Cc1ccc(-c2cn3c(n2)sc2cc(C(=O)NCc4cccs4)ccc23)c(C)c1` reads “inactive”.
With `COc1ccccc1-n1c(-c2ccc(C)cc2)cn2c3c(=O)n(C)c(=O)n(C)c3nc12` the entry was “inactive”; with `Cc1cccc(CC(=O)Nc2cccc(-c3cn4cccnc4n3)c2)c1`, “inactive”.
Regarding `COc1ccc(Cl)cc1NC(=O)CSc1nc(-c2cccs2)cc(C(F)(F)F)n1`, the Potency entry was “inactive”.
On to `Cc1ccc(OCCSc2nc(C)c(Cc3ccccc3)c(=O)[nH]2)cc1`, for which the Potency result was “inactive”.
With `CCOc1ccc(CNC(=O)c2ccc(CS(=O)c3ccccc3)o2)cc1` (stereo not drawn), the Potency result is “inactive”.
With `CCCNc1ncnc2c1c(-c1ccccc1)cn2-c1ccc(OCC)cc1`, the Potency entry is “inactive”.
With `CCN(c1ccc(Cl)cc1)S(=O)(=O)c1nnc(NC(=O)c2ccco2)s1`, the Potency result was “inactive”.
As for `CCC(=O)N1CCc2cc(S(=O)(=O)NC(C(=O)Nc3ccc(C(C)=O)cc3)C(C)C)ccc21` (stereo not drawn), the Potency entry is “inactive”.
For `CSc1nc(=O)c2c(n1C)NC(=O)CC2c1ccccc1OC(C)C` (stereo not drawn), the Potency result was “inactive”.
`CCc1nn(CC(=O)Nc2cccc(C)c2C)c(=O)c2cc3sccc3n12`: the Potency entry was “inactive”.
With `O=c1cnc2cnc(Nc3ccccc3)nc2n1Cc1ccc(F)cc1` the entry was “inactive”.
With `Cc1nc2cnc(Nc3ccccc3)nc2n(C[C@H]2CCCO2)c1=O` the entry was “inactive”.
